Hit rate of the full screen: of about 190,000 compounds, about 6,900 (3.6%) were called active. Only a selection was taken, and actives are over-represented in it overall. Values without a mark were called inactive. Cut-off read from the data, not from the text of the source: active = inhibition above about 50%; inactive = the rest.
Each compound was assayed against Huntingtin (Homo sapiens) (UniProt P42858) (assay: mutant huntingtin-calmodulin interaction inhibitors – biochemical, AlphaScreen, primary screen (AID 1671202;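 note: 0% = both proteins with DMSO and 100% = one protein alone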)). Conditions: AlphaScreen His-mHTT/GST-CaM binding, luminescence; at 15 µM, active compounds read high.
Chain of Huntingtin (Homo sapiens) (P42858 whole entry, looked up, stated change not applied): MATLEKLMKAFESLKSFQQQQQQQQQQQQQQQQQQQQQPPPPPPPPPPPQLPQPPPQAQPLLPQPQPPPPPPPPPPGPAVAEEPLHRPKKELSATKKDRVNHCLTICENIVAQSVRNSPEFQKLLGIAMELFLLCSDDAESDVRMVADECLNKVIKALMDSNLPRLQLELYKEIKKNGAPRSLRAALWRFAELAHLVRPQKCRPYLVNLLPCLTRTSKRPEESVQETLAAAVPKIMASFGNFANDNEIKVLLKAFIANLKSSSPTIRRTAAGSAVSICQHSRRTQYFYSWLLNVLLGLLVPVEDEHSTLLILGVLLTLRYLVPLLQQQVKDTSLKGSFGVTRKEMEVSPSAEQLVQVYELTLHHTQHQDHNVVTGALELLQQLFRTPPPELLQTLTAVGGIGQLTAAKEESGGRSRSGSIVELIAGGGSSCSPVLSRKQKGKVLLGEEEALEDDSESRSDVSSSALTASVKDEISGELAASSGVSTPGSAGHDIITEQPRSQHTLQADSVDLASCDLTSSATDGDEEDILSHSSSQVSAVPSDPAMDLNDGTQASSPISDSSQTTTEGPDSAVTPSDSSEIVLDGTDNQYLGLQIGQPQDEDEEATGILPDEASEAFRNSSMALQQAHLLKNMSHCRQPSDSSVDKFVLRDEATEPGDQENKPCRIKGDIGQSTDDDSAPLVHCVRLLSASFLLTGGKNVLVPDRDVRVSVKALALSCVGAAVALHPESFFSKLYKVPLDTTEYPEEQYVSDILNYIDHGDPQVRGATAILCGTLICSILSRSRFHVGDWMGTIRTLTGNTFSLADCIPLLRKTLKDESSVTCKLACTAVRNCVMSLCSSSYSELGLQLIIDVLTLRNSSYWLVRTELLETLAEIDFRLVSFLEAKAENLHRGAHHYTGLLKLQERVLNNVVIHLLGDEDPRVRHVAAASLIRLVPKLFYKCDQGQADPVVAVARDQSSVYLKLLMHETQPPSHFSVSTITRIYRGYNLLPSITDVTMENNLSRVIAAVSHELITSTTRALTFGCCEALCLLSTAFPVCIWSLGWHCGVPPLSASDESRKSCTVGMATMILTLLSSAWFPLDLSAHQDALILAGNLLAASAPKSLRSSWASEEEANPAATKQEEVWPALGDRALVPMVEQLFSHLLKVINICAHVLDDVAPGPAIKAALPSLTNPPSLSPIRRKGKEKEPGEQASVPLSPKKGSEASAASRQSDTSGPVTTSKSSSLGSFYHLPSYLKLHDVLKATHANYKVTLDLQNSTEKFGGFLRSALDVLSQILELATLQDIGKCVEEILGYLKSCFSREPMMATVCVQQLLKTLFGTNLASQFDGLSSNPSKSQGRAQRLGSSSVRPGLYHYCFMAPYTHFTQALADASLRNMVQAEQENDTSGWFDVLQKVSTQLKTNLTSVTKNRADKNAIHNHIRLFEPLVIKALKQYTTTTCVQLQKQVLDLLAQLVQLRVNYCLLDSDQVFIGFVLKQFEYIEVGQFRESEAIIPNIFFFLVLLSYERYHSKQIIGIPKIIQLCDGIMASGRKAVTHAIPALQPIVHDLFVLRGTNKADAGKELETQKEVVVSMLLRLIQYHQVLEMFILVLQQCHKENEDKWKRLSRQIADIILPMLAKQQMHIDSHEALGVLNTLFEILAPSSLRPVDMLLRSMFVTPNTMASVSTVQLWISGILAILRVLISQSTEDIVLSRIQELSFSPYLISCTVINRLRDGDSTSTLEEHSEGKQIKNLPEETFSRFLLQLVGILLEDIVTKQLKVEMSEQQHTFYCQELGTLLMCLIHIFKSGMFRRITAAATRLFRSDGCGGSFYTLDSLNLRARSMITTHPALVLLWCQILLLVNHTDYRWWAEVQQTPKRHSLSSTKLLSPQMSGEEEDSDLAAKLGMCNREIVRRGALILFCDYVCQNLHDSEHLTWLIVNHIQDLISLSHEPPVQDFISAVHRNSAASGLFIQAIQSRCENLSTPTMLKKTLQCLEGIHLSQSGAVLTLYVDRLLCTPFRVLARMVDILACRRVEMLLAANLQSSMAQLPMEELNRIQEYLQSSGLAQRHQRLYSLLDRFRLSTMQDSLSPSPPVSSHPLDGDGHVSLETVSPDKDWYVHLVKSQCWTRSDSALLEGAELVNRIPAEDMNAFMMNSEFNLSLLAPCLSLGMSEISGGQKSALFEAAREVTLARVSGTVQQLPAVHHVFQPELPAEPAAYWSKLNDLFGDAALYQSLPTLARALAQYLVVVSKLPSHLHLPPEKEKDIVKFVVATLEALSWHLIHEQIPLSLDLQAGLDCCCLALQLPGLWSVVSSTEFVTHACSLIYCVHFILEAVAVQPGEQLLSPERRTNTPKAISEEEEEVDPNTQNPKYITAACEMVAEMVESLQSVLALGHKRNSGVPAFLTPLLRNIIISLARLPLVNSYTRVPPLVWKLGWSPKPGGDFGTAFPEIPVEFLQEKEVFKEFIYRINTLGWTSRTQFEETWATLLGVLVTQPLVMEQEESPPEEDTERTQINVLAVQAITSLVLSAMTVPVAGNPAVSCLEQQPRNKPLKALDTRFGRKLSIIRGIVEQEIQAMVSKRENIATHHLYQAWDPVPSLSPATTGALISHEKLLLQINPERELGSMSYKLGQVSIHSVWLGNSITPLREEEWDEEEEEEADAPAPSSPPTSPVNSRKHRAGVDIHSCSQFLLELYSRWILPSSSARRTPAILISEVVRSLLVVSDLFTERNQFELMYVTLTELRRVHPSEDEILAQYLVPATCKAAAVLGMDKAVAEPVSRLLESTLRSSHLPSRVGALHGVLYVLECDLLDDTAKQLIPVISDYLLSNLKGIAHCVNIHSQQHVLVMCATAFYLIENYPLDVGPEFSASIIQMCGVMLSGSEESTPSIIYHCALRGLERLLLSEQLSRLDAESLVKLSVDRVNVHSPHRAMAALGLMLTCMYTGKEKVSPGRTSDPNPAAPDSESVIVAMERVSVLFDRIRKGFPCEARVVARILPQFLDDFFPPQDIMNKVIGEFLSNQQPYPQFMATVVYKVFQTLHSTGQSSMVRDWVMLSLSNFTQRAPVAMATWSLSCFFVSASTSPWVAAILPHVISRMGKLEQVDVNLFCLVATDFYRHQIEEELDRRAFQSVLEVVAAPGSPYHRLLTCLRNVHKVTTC

Question: For `O=C(Nc1ccc2c(c1)OCO2)N1CCOc2ccccc21`, which inhibition is on record?
Answer: Its inhibition is 7.08%.

Question: With `CCCNC(=O)C1CCN(Cc2c(C)n(CC)c3ccccc23)CC1` as the compound, how does the inhibition read?
Answer: Its inhibition is 7.5%.

Question: `CN(C)c1ccc(C(=O)N2N=C(c3ccc(Br)cc3)CC2(O)C(F)(F)F)cc1` (stereo unspecified) was tested. Which inhibition did it give?
Answer: The inhibition was 13%.

Question: With `Cc1ccc2c(c1)OCC(=O)N2Cc1nc(-c2ccc(C)c(C)c2)no1` as the compound, how does the inhibition read?
Answer: Its inhibition is -15.9%.

Question: With `COc1cc(CN2CCCN(C)CC2)c([N+](=O)[O-])cc1OC` as the compound, how does the inhibition read?
Answer: Its inhibition is -0.1%.

Question: For `COc1cc(C(=O)N2CCC(CC(=O)NC3CCCC3)CC2)cc(OC)c1OC`, which inhibition is on record?
Answer: Its inhibition is -1.18%.

Question: `COCCN=C1Nc2ccccc2NC12CCCN(C(=O)CSc1ccccc1)C2` (stereo unspecified) was tested. Which inhibition did it give?
Answer: Its inhibition is 76.2% (active).

Question: `Cc1c(Cl)cccc1NC(=O)c1ccc(F)c(S(=O)(=O)N2CCCC2)c1` was tested. Which inhibition did it give?
Answer: Its inhibition is 3%.

Question: Which inhibition does the source give for `Cc1oc(C2CCN(S(=O)(=O)c3ccc(F)cc3)CC2)nc1C(=O)N1CCOCC1` here?
Answer: The inhibition was -2.14%.

Question: `COc1ccc(OC)c(CN2CCc3nc(N4CCOCC4)ncc3C2)c1` was tested. Which inhibition did it give?
Answer: Its inhibition is 13.8%.

Question: For `CCOC(=O)C(C)Oc1ccc2c(c1)OC(=Cc1ccc(OC)cc1)C2=O` (stereo unspecified), which inhibition is on record?
Answer: The inhibition was -21.4%.

Question: For `Fc1ccc(Nc2ncc3c(n2)CCN(Cc2ccccc2)C3)cc1`, which inhibition is on record?
Answer: The inhibition was -7.34%.

Question: `COc1ccccc1N1CCN(C(=O)c2cn3ccc(C)cc3n2)CC1` was tested. Which inhibition did it give?
Answer: The inhibition was 0.9%.

Question: How did the inhibition turn out when `CC(C)C(=O)Oc1ccc2c(c1)OC(=Cc1ccco1)C2=O` was run?
Answer: Its inhibition is 42.1%.

Question: With `Cc1ccc(CNC(=O)CCC(=O)N2CCCn3nc(C)cc32)cc1` as the compound, how does the inhibition read?
Answer: Its inhibition is 1.63%.

Question: For `Cc1ccc(-c2ccc(CN3C(C(C)C)C(=O)N(Cc4cn(CCC5OCCCO5)nn4)CCS3(=O)=O)cc2)cc1` (stereo unspecified), which inhibition is on record?
Answer: Its inhibition is 19%.

Question: With `O=C(Nc1nnc(Cc2cccs2)o1)c1ccc(Cl)cc1Cl` as the compound, how does the inhibition read?
Answer: Its inhibition is 6%.

Question: With `COc1ccc(OC)c(NC(=O)NS(=O)(=O)c2ccc(C)cc2)c1` as the compound, how does the inhibition read?
Answer: Its inhibition is 14.2%.

Question: Which inhibition does the source give for `CCOC(=O)N1CCC2(CC1)N=C(c1cc(Cl)ccc1O)CC(c1ccc(C)cc1)N2` (stereo unspecified) here?
Answer: Its inhibition is 6.77%.

Question: Which inhibition does the source give for `Cc1ccc(C(=O)N2CCN(c3nc(CN4CCCCC4)cs3)CC2)cc1F` here?
Answer: Its inhibition is 2%.

Question: For `CCN1C(=Cc2cc[n+](-c3ccccc3)cc2)C=Cc2ccccc21`, which inhibition is on record?
Answer: Its inhibition is 65% (active).

Question: How did the inhibition turn out when `COc1ccc(C2CC(O)(c3ccccc3)Oc3cc(C)cc(C)c32)cc1` (stereo unspecified) was run?
Answer: Its inhibition is 77.7% (active).

Question: How did the inhibition turn out when `COc1ccc(N2C(=O)C3N=NN(Cc4c(F)cccc4Cl)C3C2=O)cc1` (stereo unspecified) was run?
Answer: The inhibition was -2.2%.

Question: `CCc1cc(C(=O)Nc2ccccc2)no1` was tested. Which inhibition did it give?
Answer: The inhibition was -4.5%.

Question: `CCOc1cc(-c2ccc(O)c(OC)c2)cc(=O)c2c(C)oc(C)c12` was tested. Which inhibition did it give?
Answer: The inhibition was 51% (active).

Question: With `O=C(CSc1nccn1-c1ccccc1)Nc1ccccc1C(F)(F)F` as the compound, how does the inhibition read?
Answer: The inhibition was 18%.

Reference: PubChem BioAssay AID1671202 (University of Kansas High Throughput Screening Laboratory, 2021)
